What all share (test): NCI-60 one-dose screen, 48 h (100 = growth as untreated, 0 = no growth, -100 = all killed)
Assay [1] relates to NCI-H23 lung. Particulars: 10 µM unless noted.
Assay [2] has as its system NCI-H226 lung. Particulars: 10 µM unless noted.
Assay [3] has as its system NCI-H322M lung. The following applies: 10 µM unless noted.
For assay [4], the system named is HOP-92 NSCLC. The following applies: 10 µM.
Assay [5] has as its system NCI-H522 lung. Particulars: 10 µM.
Assay [6] relates to A549/ATCC NSCLC. Particulars: 10 µM unless noted.
Assay [7] concerns 786-0 renal. Particulars: 10 µM unless noted.
In assay [8] the test system is COLO 205 colon. The following applies: 10 µM unless noted.
Assay [9] concerns DU-145 prostate. The following applies: 10 µM unless noted.
The subject of assay [10] is K-562 leukemia. The following applies: 10 µM unless noted.
The subject of assay [11] is MALME-3M melanoma. Particulars: 10 µM unless noted.
Assay [12] concerns MDA-MB-231 breast. The following applies: 10 µM unless noted.
The test system of assay [13] is RXF 393 renal. The following applies: 10 µM unless noted.
Assay [14] deals with SF-268 CNS. Particulars: 10 µM unless noted.
The subject of assay [15] is SF-295 CNS. The following applies: 10 µM unless noted.
Assay [16] deals with SF-539 CNS. Particulars: 10 µM unless noted.
For assay [17], the system named is UACC-257 melanoma. Particulars: 10 µM unless noted.
Assay [18] concerns M14 melanoma. The following applies: 10 µM unless noted.

Compounds without any hit were thinned out: in the full panel of roughly 83,000, 20% have a hit.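 A percent growth of 40 corresponds to 60% growth inhibition; 0 means no net growth; -100 means all cells died. Active threshold: below 10.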 A number with no mark means an inactive call. The source made the active and inactive calls.

For the molecule `COc1cc(NC(=O)CSc2nc3ccc(Cl)cc3c(=O)n2-c2ccc(F)cc2)cc(OC)c1OC`, the growth is 85.2% in assay [1]; 83.2% in [2]; 86.9% in assay [3]; 36% in [4]; 79.5% in assay [5]; 83.8% in assay [6]. The growth in [7] was 75.2%; in assay [8], 107%; in assay [9], 96.9%; in [10] it was 80.5%; in assay [11], 85.8%; in assay [12] it was 64.7%. For the same molecule, the growth is 80.2% in assay [13]; 79.8% in assay [14]; 80% in assay [15]; 98.4% in [16]; 97.4% in [17]; 84.8% in assay [18].

As to `C=CN(C)S(C)(=O)=O`, the growth in assay [1] was 32.2%; in assay [2], 91.2%; in assay [3], 39.5%; in assay [6] it was 34.5%; in assay [7] it was 39.5%; in assay [8] it was 111%. For the same molecule, the growth in assay [9] was 18.5%; in [10], 21.9%; in assay [11], 28.3%; in [12] it was 46.2%; in [13] it was -9.3% (active); in assay [14], 36.5%. For the same molecule, the growth is 8.18% (active) in [15], 4.91% (active) in assay [16], 35.5% in assay [17] and 28.8% in assay [18].

In the case of `CCOC(=O)NC1=NCC(C)(C)S1`, the growth in [1] was 102%; in [2] it was 97.2%; in assay [3], 101%; in [5], 87.3%; in assay [6], 100%; in assay [7], 104%. In addition, the growth is 117% in assay [8]; 107% in assay [9]; 88.4% in assay [10]; 103% in assay [11]; 101% in assay [12]; 111% in [13]. Further, the growth in [14] was 97.8%; in assay [15], 98.7%; in assay [16], 110%; in assay [17], 103%; in [18], 103%.

With `C=CCNC(=S)NNc1ccc([N+](=O)[O-])cn1`, the growth in [1] was 93.5%; in assay [2], 94.4%; in [3], 89.7%; in [4], 98.1%; in assay [5], 80.4%; in assay [6], 101%. The growth in [7] was 105%; in assay [8] it was 110%; in assay [9] it was 104%; in assay [10] it was 94.3%; in assay [11], 79.6%; in assay [12], 89.7%. Also, the growth in [13] is 104%; in assay [14] it was 97.7%; in [15], 96.9%; in assay [16], 104%; in assay [17], 97.9%; in assay [18] it was 96%.

In the case of `COc1ccc(-c2cn3ccnc3c(-c3ccc4ncn(C5CCCCC5)c4c3)n2)cc1`, the growth in assay [1] was 37.9%; in assay [2] it was 64.1%; in [3], 68.5%; in assay [4], 47.7%; in [5], -20.9% (active); in assay [6], 31.4%. In addition, the growth is 16.8% in assay [7]; -8.01% (active) in [8]; 18.2% in [9]; 7.96% (active) in [10]; 28.9% in assay [12]; -8.48% (active) in [13]. The growth in [14] is 50.1%; in [15] it was 7.49% (active); in assay [16] it was -43.4% (active); in assay [17] it was 73.7%; in assay [18], 10.8%.

As for `CCOC(=O)NNc1[nH]c(-c2ccc(OC)cc2)cc1C#N`, the growth is 88.9% in assay [1]; 101% in assay [2]; 79.4% in [3]; 76.4% in assay [4]; 76% in assay [5]; 100% in [6]. Besides, the growth in assay [7] is 94.8%; in assay [8] it was 14.5%; in [9] it was 108%; in [10], 68.9%; in assay [12], 89.8%; in assay [13] it was 96%. Moreover, the growth was 103% in assay [14], 111% in assay [15], 94.3% in assay [16] and 92.5% in [17].

For the molecule `COc1cc(-c2nc3c(c(C)nc4c3nnn4-c3ccccc3)c(=O)o2)cc(OC)c1OC`, the growth in assay [1] was 115%; in [2] it was 104%; in [3] it was 104%; in [4], 103%; in [5], 103%; in assay [6], 112%. Further, the growth in [7] was 104%; in assay [8], 113%; in [9], 111%; in [10], 106%; in [11] it was 104%; in assay [12], 106%. Moreover, the growth in assay [13] was 108%; in assay [14], 98.3%; in [15], 104%; in assay [16] it was 102%; in [17], 119%; in assay [18] it was 98.6%.

As for `CCCCCC(=C/c1ccccc1)/C=N/N=C(N)N`, the growth in assay [1] was 44.6%; in assay [2], 66%; in assay [3] it was 20.3%; in [5], -65.3% (active); in assay [7], -65.4% (active); in [8], -93.9% (active). The growth in assay [10] is 5.26% (active); in assay [11], 37%; in assay [13] it was -31.3% (active); in [15] it was -64.3% (active); in assay [16], 45.5%; in assay [18] it was -64.5% (active).

As for `CC(C)CSc1nc(-c2ccc(F)cc2)c(C#N)c(N2CCCCC2)n1`, the growth in assay [1] is 83.7%; in assay [2], 90.5%; in [3], 94%; in assay [4], 97.5%; in [5], 82.6%; in assay [6] it was 86.6%. Moreover, the growth in [7] was 90.8%; in assay [8], 96.2%; in [9], 94.1%; in assay [10], 95.8%; in assay [11] it was 86.1%; in [12], 101%. The growth was 87.7% in [13]; 90.9% in [14]; 92.6% in assay [15]; 103% in assay [16]; 100% in assay [17]; 89.8% in [18].
